“And” between values parts separate entries of the source, which are not always exact repeats. Identical values can stand only once. Results filed as inconclusive are left out. Values without a mark were called inactive. The source made the active and inactive calls. Calls follow the shape of the dose curve; as a rule, active = well fitted cell-killing curve with a large enough effect; inconclusive = small, poorly fitted or top-dose-only effect; inactive = flat fitted curve, though single readings scatter.
Experiment: Cellular viability qHTS for adrenocortical cancer (ACC) cell line SW-13 (AID 1963989); also: nearly all actives have a fitted effect of over 65% in size;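 as to activity (max response): cells grown in serum-free medium with ITS supplement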
Conditions: SW-13 ACC cells viability, CellTiter-Glo, 48 h; activity (max response): stronger effect = lower value
Summary of the method: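 SW-13 cells in ITS-supplemented serum-free DMEM were plated overnight, then exposed for 48 h at 37C to compound titrations (up to 46 uM final). Viability was read by CellTiter-Glo luminescence; four-parameter logistic fits gave IC50 and efficacy.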
% is scaled to controls: 0 for no effect and ±100 for the full control effect; potency is read from the fitted curve at half-maximal effect.

Question: With `c1ccc(-c2ccc(CNc3nc(-c4ccccn4)nnc3-c3ccccc3)cc2)cc1` as the molecule, how does the Potency read?
Answer: The Potency was 11.2 µM (active).

Question: For `C=C1CCC2[C@](C)(CO)C(O)CC[C@]2(C)C1C/C=C1/C(=O)OCC1O` (stereo not given in full), which Potency is on record?
Answer: Its Potency is 25.1 µM (active).

Question: Which activity (max response) does the source give for `C[C@]12CCC3=C4CCC(=O)C=C4CC[C@H]3[C@@H]1CC[C@@]2(O)CC#N` here?
Answer: Its activity (max response) is 0.0754%.

Question: With `CC(C)C[C@H](CO)Nc1nc(S[C@@H](C)c2ccccc2)nc2nc(N)sc12` as the molecule, how does the Potency read?
Answer: The Potency was 31.6 µM (active).

Question: For `NCCCC[C@H](NC(=O)[C@@H](NC(=O)[C@H](Cc1c[nH]c2ccccc12)NC(=O)[C@H](CCCCN)NC(=O)[C@H](CCCCN)NC(=O)[C@H](Cc1c[nH]c2ccccc12)NC(=O)[C@H](Cc1c[nH]c2ccccc12)NC(=O)[C@H](CCCCN)NC(=O)[C@@H](N)CCCCN)C(c1ccccc1)c1ccccc1)C(N)=O`, which Potency is on record?
Answer: Its Potency is 31.6 µM (active).

Question: Which activity (max response) does the source give for `Cc1c(NC(=O)c2cc(C(N)=O)nc3cc(F)ccc23)c(C(F)(F)F)nn1Cc1ccc(C#N)cc1` here?
Answer: The activity (max response) was -7.79%.

Question: Which Potency does the source give for `CNC(=O)c1ccccc1Nc1nc(Nc2ccc3c(c2OC)CCC[C@@H](N2CCN(CCO)CC2)C3)ncc1Cl` here?
Answer: The Potency was 15.8 µM (active).

Question: For `C[C@]1(Cn2ccnn2)[C@H](C(=O)O)N2C(=O)C[C@H]2S1(=O)=O`, which activity (max response) is on record?
Answer: The activity (max response) was 2.68%.

Question: For `CCCCCOc1ccccc1/C(=C\SC)n1ccnc1`, which Potency is on record?
Answer: Its Potency is 23.1 µM (active).

Question: With `Cc1ccc(NC(=O)Nc2nnc(Sc3ncnc4cc(OCCCN5CCOCC5)ccc34)s2)cc1` as the molecule, how does the activity (max response) read?
Answer: Its activity (max response) is -9.58%.

Question: Which activity (max response) does the source give for `C#Cc1ccc(-c2ccccc2F)cc1` here?
Answer: The activity (max response) was -5.81%.

Question: For `C#C[C@]1(O)CC[C@H]2[C@@H]3CCC4=Cc5oncc5C[C@]4(C)[C@H]3CC[C@@]21C`, which activity (max response) is on record?
Answer: Its activity (max response) is 0.351%.

Question: Which activity (max response) does the source give for `COc1cc(C)c(/C=C/C(C)=C/C=C/C(C)=C/C(=O)O)c(C)c1C` here?
Answer: The activity (max response) was -22.4%.

Question: Which activity (max response) does the source give for `COc1cc(C(=O)OC(COCCC(C)C)CN2CCOCC2)cc(OC)c1OC` (stereo not given) here?
Answer: The activity (max response) was 9.82%.

Question: Which activity (max response) does the source give for `Cc1oc(=O)oc1COC(=O)[C@@H]1N2C(=O)[C@@H](NC(=O)[C@H](N)c3ccccc3)[C@H]2SC1(C)C` here?
Answer: The activity (max response) was 7.35%.

Question: Which Potency does the source give for `CCCCCCCCCCCCCCCC[N+](C)(C)Cc1ccccc1` here?
Answer: The Potency was 8.2 µM (active).

Question: With `CC1=C(c2ccc(O)cc2)[C@H](c2ccc(OCCN3CCCCC3)cc2)Oc2cc(O)ccc21` as the molecule, how does the activity (max response) read?
Answer: Its activity (max response) is -12%.

Question: For `CC(C)(C)Sc1c(CC(C)(C)C(=O)O)n(Cc2ccc(Cl)cc2)c2ccc(OCc3ccc4ccccc4n3)cc12`, which activity (max response) is on record?
Answer: The activity (max response) was 0.331%.

Question: With `C=CC(=O)N1CCC(CNc2ncnc(N)c2-c2ccc(Oc3ccccc3)cc2)CC1` as the molecule, how does the activity (max response) read?
Answer: The activity (max response) was -22.9%.

Question: For `CC1=C(C(=O)O)N2C(=O)[C@@H](NC(=O)[C@H](N)c3ccccc3)[C@H]2SC1`, which activity (max response) is on record?
Answer: Its activity (max response) is 10%.

Question: With `CCC(=O)O[C@]1(C(=O)CCl)[C@@H](C)C[C@H]2[C@@H]3CCC4=CC(=O)C=C[C@]4(C)[C@@]3(F)[C@@H](O)C[C@@]21C` as the molecule, how does the activity (max response) read?
Answer: The activity (max response) was -11.2% and -16.8%.

Question: For `CC(C(O)c1ccccc1)N(C)CCOC(c1ccccc1)c1ccccc1` (stereo not given), which Potency is on record?
Answer: The Potency was 20.6 µM (active).

Question: For `CCOc1ccc(Cc2cc([C@@H]3O[C@H](CO)[C@@H](O)[C@H](O)[C@H]3O)ccc2Cl)cc1`, which activity (max response) is on record?
Answer: Its activity (max response) is -2.91%.

Question: With `C=C1c2cccc(O)c2C(O)=C2C(=O)[C@]3(O)C(O)=C(C(N)=O)C(=O)[C@@H](N(C)C)[C@@H]3[C@@H](O)[C@H]12` as the molecule, how does the activity (max response) read?
Answer: Its activity (max response) is 3.29%.

Question: For `COc1ccccc1C(=O)Nc1cc2c(cc1N1CCCC1)n(C)c(=O)n2C`, which activity (max response) is on record?
Answer: The activity (max response) was -26.1%.

Question: For `Nc1nc(F)nc2c1ncn2[C@@H]1O[C@H](COP(=O)(O)O)[C@@H](O)[C@@H]1O`, which activity (max response) is on record?
Answer: The activity (max response) was -12.7%.

Question: Which Potency does the source give for `CNS(=O)(=O)c1ccc2c(c1)/C(=C/c1[nH]c3c(c1CCCN1CCN(C)CC1)CCCC3)C(=O)N2` here?
Answer: Its Potency is 28.2 µM (active).

Question: Which Potency does the source give for `COc1ccc(Cl)c(Nc2ncnc3cc(OCC4CCN(C)CC4)c(OC)cc23)c1` here?
Answer: The Potency was 15.8 µM (active).

Question: Which activity (max response) does the source give for `Cc1cc(O)cc2c1O[C@](C)(CCC[C@H](C)CCC[C@H](C)CCCC(C)C)CC2` here?
Answer: The activity (max response) was 7.62%.

Question: For `CC[C@@]1(O)C(=O)OCc2c1cc1n(c2=O)Cc2c-1nc1ccccc1c2CCNC(C)C`, which Potency is on record?
Answer: The Potency was 0.0823 µM (active).

Question: With `Nc1nc(F)nc2c1ncn2C1OC(COP(=O)(O)O)C(O)C1O` (stereo not given) as the molecule, how does the activity (max response) read?
Answer: The activity (max response) was -0.687%.

Question: Which activity (max response) does the source give for `CC[C@H](Nc1ncnc2nc[nH]c12)c1oc2ccccc2c(=O)c1-c1cccc(F)c1` here?
Answer: The activity (max response) was -13.2%.

Question: With `Cc1ccc(-n2nc(C(C)(C)C)cc2NC(=O)NCc2cc(F)ccc2Oc2ccc3c(cnn3CCO)c2)cc1` as the molecule, how does the Potency read?
Answer: Its Potency is 17.8 µM (active).

Question: With `CCCCCCCCCCCCCC[N+](C)(C)Cc1ccccc1` as the molecule, how does the Potency read?
Answer: The Potency was 6.51 µM (active).

Question: Which activity (max response) does the source give for `CCCCN1C[C@H](O)[C@@H](O)[C@H](O)[C@H]1CO` here?
Answer: Its activity (max response) is -2.93%.

Question: With `O=C(c1ccc(/C=C/c2n[nH]c3ccccc23)cc1)N1CCNCC1` as the molecule, how does the activity (max response) read?
Answer: Its activity (max response) is -10.3%.

Question: Which activity (max response) does the source give for `C=C1C(=O)OC2/C=C(/C)CC/C=C(/C)CCC12` (stereo not given) here?
Answer: The activity (max response) was -9.66%.

Question: For `Cc1c(O)cccc1C(=O)NC(CSc1ccccc1)C(O)CN1CC2CCCCC2CC1C(=O)NC(C)(C)C` (stereo not given), which Potency is on record?
Answer: Its Potency is 28.2 µM (active).

Question: Which activity (max response) does the source give for `CCOC(=O)c1ccnc(CNCC(=O)N(CC)CCN(C)C)c1` here?
Answer: Its activity (max response) is -23.8%.

Question: With `CCC[C@@H]1C[C@@H](C(=O)N[C@@H]([C@H]2O[C@H](SC)[C@H](O)[C@@H](O)[C@H]2O)[C@H](C)Cl)N(C)C1` as the molecule, how does the activity (max response) read?
Answer: The activity (max response) was 5.6%.
